Source: PubChem BioAssay (NCI)
This is part of a sample that, as a whole, favours compounds with a hit. Of some 83,000 tested, about 20% had one in any assay.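 Compound tested at a single concentration for 48 hours in 96-well plates; a percent growth value below 10 was scored as active.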 Activity calls are given as the source filed them.

Key:
Test in all cases: NCI-60 one-dose screen, 48 h (100 = growth as untreated, 0 = no growth, -100 = all killed)
Details in all cases: 10 µM unless noted
[1] = test system: DU-145 prostate
[2] = test system: K-562 leukemia
[3] = test system: MALME-3M melanoma
[4] = test system: MDA-MB-231 breast
[5] = test system: RXF 393 renal
[6] = test system: SF-268 CNS
[7] = test system: SF-295 CNS
[8] = test system: SF-539 CNS
[9] = test system: UACC-257 melanoma
[10] = test system: M14 melanoma

Measured: growth

CNC(=O)c1cc(Oc2ccc(NC(=O)Nc3cc(C(C)(C)C)nn3-c3ccc4ncccc4c3)c(F)c2)ccn1
active: [1] -22.1% | [2] -7.14% | [3] -59.5% | [4] -9.49% | [5] -71% | [6] -19.8% | [7] -13.1% | [8] -66.4% | [9] -24.3% | [10] -71.4%

FC(F)c1nc2ccccc2n1-c1nc(N2CCOCC2)nc(N2CCOCC2)n1
active: [1] 6.49% | [3] -26.7% | [5] -44.5% | [6] 2.79% | [7] -44.6% | [8] -45.3% | [9] -27.3% | [10] 3%
inactive: [2] 13.1% | [4] 15.7%

CO[C@H]1C[C@@H]2CC[C@@H](C)[C@@](O)(O2)C(=O)C(=O)N2CCCC[C@H]2C(=O)O[C@H]([C@H](C)C[C@@H]2CC[C@@H](O)[C@H](OC)C2)CC(=O)[C@H](C)/C=C(\C)[C@@H](O)[C@@H](OC)C(=O)[C@H](C)C[C@H](C)\C=C/C=C/C=C/1C
active: [5] -4.23%
inactive: [1] 42.1% | [2] 24.4% | [3] 35.1% | [4] 49.6% | [6] 39.3% | [7] 22.4% | [8] 27.4% | [9] 53% | [10] 50.3%

C#Cc1cccc(Nc2ncnc3cc(OC)c(OCCCCCCC(=O)NO)cc23)c1
active: [1] 0.81% | [2] 5.48% | [3] 2.19% | [4] -16.8% | [5] -49.5% | [6] -3.98% | [7] -53.6% | [8] -1.18% | [9] -47.3% | [10] 2.66%

COc1cc2c(cc1O)c(=O)n(CCN(C)C)c1c3cc4c(cc3ncc21)OCO4
active: [1] -10.9% | [2] 2.47% | [3] -57.6% | [4] -5.67% | [5] -51% | [6] 3.41% | [7] -5.78% | [8] -35.5% | [9] -47.6% | [10] -23.3%

COc1cc(Nc2ncc(F)c(Nc3ccc4c(n3)NC(=O)C(C)(C)O4)n2)cc(OC)c1OC
active: [5] -40.3% | [8] -14.8%
inactive: [1] 48.8% | [2] 66.5% | [3] 88.7% | [4] 41.7% | [6] 29.8% | [7] 59.9% | [9] 57.1% | [10] 57.5%

C[C@@H](N)c1ccc(C(=O)Nc2ccnc3[nH]ccc23)cc1
active: [5] -18%
inactive: [1] 52.3% | [2] 63.7% | [3] 75.1% | [4] 50% | [6] 50.6% | [7] 61.5% | [8] 11.1% | [9] 68.9% | [10] 64.9%

O=C(Nc1ccc(Nc2ncnc3sc4c(c23)CCOC4)cc1)Nc1ccc(Cl)c(C(F)(F)F)c1
inactive: [1] 96.1% | [2] 88.5% | [3] 88.7% | [4] 95.2% | [5] 98.9% | [6] 99.4% | [7] 83.1% | [8] 63.8% | [9] 105% | [10] 77.7%

COc1cc2ncnc(Nc3ccc(F)c(Cl)c3)c2cc1NC(=O)/C=C/CN1CCCCC1
active: [1] -42.7% | [2] -28.5% | [3] -80.7% | [4] -68.7% | [5] -92.1% | [6] -74.5% | [7] -55% | [8] -89.9% | [9] -77% | [10] -72%

Cc1cccc(C)c1N1C(c2ccccc2)=NNC12C=CC(=O)c1c(O)cccc12 (stereo not given)
inactive: [1] 93.7% | [2] 46.5% | [3] 62.7% | [4] 91.9% | [5] 105% | [6] 84.3% | [7] 61.3% | [8] 67.1% | [9] 58.5% | [10] 54.2%

CC(=O)CC1CCCC1c1ccc2ccccc2c1 (stereo not given)
inactive: [1] 107% | [2] 104% | [3] 99.1% | [4] 102% | [5] 109% | [6] 102% | [7] 106% | [8] 95.8% | [9] 97.8% | [10] 109%

Cc1cc(Nc2ncnc3ccc(NC4=NC(C)(C)CO4)cc23)ccc1Oc1ccn2ncnc2c1
inactive: [1] 35.2% | [2] 10% | [6] 41.8% | [7] 52.7% | [8] 30.4%
active: [3] -8.78% | [4] -4.62% | [5] 0.527% | [9] 4.04% | [10] 8.95%

CC(=O)C1CC(C)CCC1C(C)C (stereo not given)
inactive: [1] 111% | [2] 77% | [3] 126% | [4] 80.2% | [5] 107% | [6] 105% | [7] 120% | [8] 102% | [9] 111% | [10] 103%

Cc1ccc(N)cc1CN1C(=O)c2ccccc2C1=O
inactive: [1] 105% | [2] 105% | [3] 101% | [4] 106% | [5] 102% | [6] 121% | [7] 118% | [8] 107% | [9] 100% | [10] 96.9%

CNC(=O)c1cccc2cc(Oc3ccnc4cc(OCC5(N)CC5)c(OC)cc34)ccc12
inactive: [1] 77.7% | [2] 19.5% | [3] 74.3% | [4] 60.8% | [5] 39.8% | [6] 52.4% | [7] 58.4% | [8] 12.6% | [9] 90.2% | [10] 56.1%

C[C@@H]1COC(Nc2ccc3ncnc(Nc4ccc(OCc5nccs5)c(Cl)c4)c3c2)=N1
inactive: [1] 36.1% | [2] 22.6% | [3] 38% | [4] 42.8% | [5] 49.1% | [6] 46.5% | [7] 18.9% | [8] 65.5% | [9] 48.3% | [10] 19.5%

CCCCn1c(C)nc2cc(Nc3nc(N4CCCCC4)nc4nc[nH]c34)ccc21
inactive: [1] 60.2% | [2] 28.7% | [3] 61.5% | [4] 39.2% | [5] 22.1% | [6] 60.4% | [7] 47.1% | [8] 71.2% | [9] 62.1% | [10] 32.8%

Nc1ccc(S(=O)(=O)O)c2cc(S(=O)(=O)O)cc(O)c12
inactive: [1] 105% | [2] 117% | [3] 109% | [4] 106% | [5] 114% | [6] 111% | [7] 110% | [8] 95.8% | [9] 109% | [10] 90.7%

Nc1ncnc2c1c(-c1cccc(OCc3ccccc3)c1)cn2C1CC(CN2CCC2)C1 (stereo not given)
active: [2] -45.7% | [3] -79.7% | [4] 3.88% | [5] -16.4% | [7] -47.3% | [8] -84.4% | [9] -79.4% | [10] -78.1%
inactive: [1] 44.5% | [6] 17.3%

O=C1NC(=O)C(c2cnc3ccccn23)=C1c1cn2c3c(cc(F)cc13)CN(C(=O)N1CCCCC1)CC2
inactive: [1] 68.7% | [2] 27.9% | [3] 64.6% | [4] 70.2% | [5] 16.6% | [6] 64.7% | [7] 35.7% | [8] 53.8% | [9] 67.1% | [10] 50.7%

CCCCN1C(=O)c2cccc3c(-c4ccc5c(c4)ncn5C4CCCCC4)ccc(c23)C1=O
inactive: [1] 101% | [2] 86% | [3] 95.4% | [4] 108% | [5] 118% | [6] 106% | [7] 96.7% | [8] 101% | [9] 103% | [10] 92.1%

CCCNC(=O)c1cn2ncnc(Nc3cc(C(=O)NC4CC4)ccc3C)c2c1C
inactive: [1] 103% | [2] 85% | [4] 79.2% | [5] 40% | [6] 88% | [7] 79.5% | [8] 77.3% | [9] 65.6% | [10] 92.4%
active: [3] 3.42%

c1cn2cc(-c3ccc4cn[nH]c4c3)nc(Nc3ccc(N4CCOCC4)cc3)c2n1
inactive: [1] 53.3% | [2] 65.9% | [3] 74.8% | [4] 55.1% | [5] 12.4% | [6] 34.9% | [7] 66.4% | [8] 46.9% | [9] 62.6% | [10] 55.1%

CN(C)CCOC(=O)Nc1nc2ccc(Sc3ccccc3)cc2[nH]1
active: [8] -0.508% | [10] 0.259%
inactive: [1] 27.2% | [2] 15.7% | [3] 49.2% | [4] 47.8% | [5] 14.1% | [6] 51% | [7] 24.9% | [9] 49.1%

Cc1c(N)ccc(-c2ccc(N)c(C)c2S(=O)(=O)O)c1S(=O)(=O)O
inactive: [1] 111% | [2] 101% | [3] 127% | [4] 109% | [5] 118% | [6] 109% | [7] 117% | [8] 126% | [9] 115% | [10] 108%

O=C(Nc1cccc([N+](=O)[O-])c1)c1ccc(Cl)c(Cl)c1
inactive: [1] 74.8% | [2] 79.9% | [3] 30.2% | [4] 80.7% | [5] 62.8% | [6] 54.4% | [7] 58.7% | [8] 83% | [9] 92.5% | [10] 93.1%
